{"source": "paper PMC6925144", "about": "“A prospective compound screening contest identified broader inhibitors for Sirtuin 1” (Scientific Reports, 2019)"}
{"target": "NAD-dependent deacetylase Sirtuin 1 (human, UniProt Q96EB6)", "sequence (Q96EB6 2-747 limits assumed)": "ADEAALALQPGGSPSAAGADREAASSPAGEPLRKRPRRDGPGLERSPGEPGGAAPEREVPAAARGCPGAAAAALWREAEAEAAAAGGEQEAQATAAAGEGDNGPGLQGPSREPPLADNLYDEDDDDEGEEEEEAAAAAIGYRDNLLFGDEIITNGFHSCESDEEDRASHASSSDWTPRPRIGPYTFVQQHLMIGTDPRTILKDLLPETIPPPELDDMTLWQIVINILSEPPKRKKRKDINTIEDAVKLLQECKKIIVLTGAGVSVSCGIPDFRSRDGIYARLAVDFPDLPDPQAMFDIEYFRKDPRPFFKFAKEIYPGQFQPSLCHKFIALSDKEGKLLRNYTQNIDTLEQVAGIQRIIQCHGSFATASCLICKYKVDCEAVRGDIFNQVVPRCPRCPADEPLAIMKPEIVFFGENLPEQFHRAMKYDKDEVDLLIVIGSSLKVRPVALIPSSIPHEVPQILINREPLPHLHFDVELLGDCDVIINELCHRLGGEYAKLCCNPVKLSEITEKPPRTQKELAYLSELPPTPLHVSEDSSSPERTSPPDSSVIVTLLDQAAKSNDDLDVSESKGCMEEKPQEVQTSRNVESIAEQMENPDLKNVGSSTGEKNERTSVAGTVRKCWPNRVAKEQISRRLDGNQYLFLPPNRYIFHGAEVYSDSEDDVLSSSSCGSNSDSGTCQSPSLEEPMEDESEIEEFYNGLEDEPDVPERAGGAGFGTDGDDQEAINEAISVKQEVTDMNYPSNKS", "assay": "primary screen, percent inhibition; higher = more effect of the substance", "set-up": "mean of n = 4", "settings": "10 µM", "method": "Note that the inhibitory assay was conducted with NAD+.", "units": {"TSA(with NAD+) / Inhibitory assay (Promega kit) / Mean (%)": "%", "TSA(without NAD+) / Inhibitory assay (Promega kit) / Mean (%)": "%"}}
{"molecule": "COc1ccc2cc(/C=C/C(=O)Nc3ccc(C(N)=O)cc3)ccc2c1", "TSA(with NAD+) / Inhibitory assay (Promega kit) / Mean (%)": 19.8}
{"molecule": "Cc1ccc(N(C)S(=O)(=O)c2cccc(C(=O)Nc3ccc4c(c3)C(=O)N(C)C4=O)c2)cc1", "TSA(with NAD+) / Inhibitory assay (Promega kit) / Mean (%)": 25}
{"molecule": "NC(=O)C1CCN(c2nc(CSc3ccccc3)nc3sc4c(c23)CCCC4)CC1", "TSA(without NAD+) / Inhibitory assay (Promega kit) / Mean (%)": 12.9}
{"molecule": "N#CC(C(=O)c1ccc(NS(=O)(=O)c2ccccc2)cc1)c1nc(-c2ccccn2)cs1", "note": "(centres unmarked)", "TSA(without NAD+) / Inhibitory assay (Promega kit) / Mean (%)": -150}
{"molecule": "NC(=O)C1CCN(c2nc(-c3cccnc3)nc3sc4c(c23)CCCC4)CC1", "TSA(with NAD+) / Inhibitory assay (Promega kit) / Mean (%)": 39.7}
{"molecule": "Cc1ccc(C(C)(C)C)cc1S(=O)(=O)Nc1cccc(C(=O)NNC(=O)c2cccc(S(=O)(=O)Nc3cccc(C(F)(F)F)c3)c2)c1", "TSA(without NAD+) / Inhibitory assay (Promega kit) / Mean (%)": -8.09}
{"molecule": "CCn1c2ccccc2c2cc(NC(=O)C(C)OC(=O)c3cccc(S(=O)(=O)Nc4ccc(Cl)cc4)c3)ccc21", "note": "(centres unmarked)", "TSA(without NAD+) / Inhibitory assay (Promega kit) / Mean (%)": 23.9}
{"molecule": "Cc1sc2nc(-c3cccs3)nc(N3CCC(C(N)=O)CC3)c2c1C", "TSA(without NAD+) / Inhibitory assay (Promega kit) / Mean (%)": -0.574}
